Shown are actives, neighbours in structure and some others; about 4.1% of the full set was active somewhere.
DAX1 inh-1: DAX1 (NR0B1) inhibitors on StAR promoter, primary screen, cell-based, luminescence, SF-1 (NR5A1), full-length DAX-1 | HEK293T StAR-luciferase reporter, SF-1/DAX-1 repression relief | inhibition, % at 6.8 µM | 370,000 compounds, 1.1% hits;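 active = inhibition above the mean over all tested compounds plus 3 SD, cut at about 3.6% in these data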;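 also: 0% = DAX-1 cells with DMSO and 100% = cells lacking DAX-1 with DMSO; higher inhibition means more luminescence from relief of DAX-1 repression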
hgDAF-12 ag: H. glycines DAF-12 receptor agonists, primary screen, cell-based, luminescence, HEK293, GAL4 fusion, UAS-luciferase; Nuclear hormone receptor DAF-12 (Heterodera glycines), GAL4 fusion; HEK293 GAL4-hgDAF12 UAS-luciferase reporter, agonist luminescence; normalized to butyrate control; activation, % at 6.8 µM; 370,000 compounds, 1.8% hits;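 active = activation above a cutoff set at the mean of all screened compounds plus 3 SD, cut at about 10% in these data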;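 also: 0% = DMSO wells and 100% = sodium butyrate wells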
ssDAF12 agonist: S. stercoralis DAF-12 nuclear receptor activators, primary screen, cell-based, luminescence, HEK293, GRIP1 co-expression, lit1-tk-luc | HEK293 ssDAF-12/GRIP1 lit1-tk-luc reporter; % of 3 µM dafachronic acid response | 370,000 compounds, 1% hits | activation, % at 6.8 µM | Nuclear hormone receptor DAF-12 (Strongyloides stercoralis) | AID 652126, 2013;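 active = activation above the mean over all tested compounds plus 3 SD, cut at about 0.9% in these data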;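 also: 0% = DMSO-only wells and 100% = 3 µM delta7-dafachronic acid wells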
DAX1 inh-2: DAX1 (NR0B1) inhibitors, primary screen, cell-based, HEK293, Gal4-DAX1, luciferase luminescence. inhibition, % at 6.75 µM. 340,000 compounds, 0.99% hits. HEK293 Gal4-DAX1 luciferase reporter. Nuclear receptor subfamily 0 group B member 1 (Homo sapiens), P51843;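 active = inhibition above the mean over all tested compounds plus 3 SD, cut at about 4.2% in these data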;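 also: 0% = DAX1-transfected cells with DMSO and 100% = empty-vector control cells with DMSO; inhibition shows as a rise in luminescence from relieved DAX1 repression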
Target sequence (P51843 207-470 limits assumed): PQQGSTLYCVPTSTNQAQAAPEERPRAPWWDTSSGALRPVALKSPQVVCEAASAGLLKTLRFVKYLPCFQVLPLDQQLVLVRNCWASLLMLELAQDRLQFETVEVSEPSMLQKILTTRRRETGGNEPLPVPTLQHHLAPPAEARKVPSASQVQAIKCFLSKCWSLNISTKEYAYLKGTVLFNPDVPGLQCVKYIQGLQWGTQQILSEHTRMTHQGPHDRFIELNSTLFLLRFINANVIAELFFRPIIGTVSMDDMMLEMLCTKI
hcDAF12 agonist: H. contortus DAF-12 nuclear receptor activators, primary screen, cell-based, luminescence, HEK293, lit1-tk-luc reporter; HEK293 hcDAF-12 lit1-tk-luc reporter; 0% DMSO, 100% Δ7-dafachronic acid; activation, % at 6.8 µM; 370,000 compounds, 1.4% hits; AID 652067, 2013;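 active = activation above the mean of all tested compounds plus 3 SD, cut at about 5.5% in these data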;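 also: 100% = response to 3 µM Δ7-dafachronic acid high control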
hgDAF12 ag: H. glycines DAF-12 receptor agonists, confirmation, cell-based, luminescence, HEK293, GAL4-LBD fusion; shares compounds with hgDAF-12 ag; 3,300 compounds, 80% hits; HEK293 GAL4-hgDAF12 luciferase reporter, agonist mode; percent of butyrate response; activation, % at 6.8 µM;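 active = mean activation over triplicate wells above the hit cutoff derived from the earlier primary screen, cut at about 11% in these data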;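 also: 0% = DMSO low control and 100% = 2 mM sodium butyrate high control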
LXRb DAF12 ctr: LXR agonists, Gal4 luciferase reporter, confirmation, counter-screen for hgDAF-12 agonist project, cell-based, luminescence, HEK293, H. glycines campaign; 24 h; shares compounds with hgDAF-12 ag; 3,300 tested, under 10 active; activation, % at 6.8 µM;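 active = mean activation of the triplicate above a set limit carried over from the primary screen, none filed active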
* marks the source's active call; other numbers are inactive results; . = no result given.

SMILES	DAX1 inh-1	hgDAF-12 ag	ssDAF12 agonist	DAX1 inh-2	hcDAF12 agonist	hgDAF12 ag	LXRb DAF12 ctr
CCCCN1CCc2c([nH]c3ccc(C)cc23)C1=O	3.9*	15*	1	2	4	9	0
COC1=CC(=O)OC(c2cccc(C#N)c2)C1 (configuration not stated)	0	3	-1	.	0	.	.
Fc1ccc(N=C2NN=C(c3cc(F)ccc3F)CS2)cc1	2	16*	0	1	5	11*	0
CN(c1cccnc1)c1ccc(NC(=O)Cc2c[nH]c3ccccc23)cc1-c1ccc(C(C)(C)C)cc1	-1	2	0	.	3	.	.
COc1ccc(C)c2sc(=NC(=O)C(C)C)n(C)c12	-1	-1	-1	0	2	.	.
CC1=Nc2ccccc2N=C(NC(=O)c2ccccc2)C1c1ccccc1 (configuration not stated)	2	19*	0	3	0	1	0
O=C1[C@@H]2Cc3c([nH]c4ccccc34)C(c3ccccc3)N2C(=O)CN1CCO (some centres not stated)	1	4	-1	1	3	.	.
CC(=O)Nc1cc(-c2ccccc2)cn2c(-c3ccc(F)c(Cl)c3)cnc12	0	-1	-1	.	0	.	.
CN(CCN1CCOCC1)Cc1nc(-c2cccs2)no1	1	2	-1	2	1	.	.
Cc1nonc1C1CCCN1C(=O)c1cc(COc2ccc(F)cc2F)on1 (configuration not stated)	3	15*	0	1	3	12*	1
C/C(=N\NC(=O)c1ccc(Cl)cc1)c1cccnc1	0	1	-1	2	2	.	.
Cn1c(=O)c(C(=O)c2ccccc2)nc2ccccc21	0	0	-1	-1	-1	.	.
CN(C)c1cccc(C(=O)NNC(=O)CN2C(=O)C3CC=CCC3C2=O)c1 (configuration not stated)	3	14*	-1	5.7*	4	3	1
CCCC1(c2ccccc2)NC(=O)N(CC(=O)Nc2cc(C)ccc2OC)C1=O (configuration not stated)	0	-2	-1	1	0	.	.
COc1cccc(CN(C)C(=O)c2cc(COc3ccc4ncccc4c3)on2)c1	-3	-11	-3	-3	-6	.	.
O=C1C(=O)c2ccccc2C(O)=C1c1ccccc1F	-1	-5	-1	2	-2	.	.
CN(Cc1ccccc1)C(=O)OCc1cn(Cc2cccc(C(F)(F)F)c2)nn1	0	1	-2	.	-2	.	.
Oc1ccccc1/C=N/n1c2ccccc2c2ccccc21	0	-3	-2	-1	1	.	.
Cc1cc(C(=O)NC2CCCCC2)c(C)n1-c1ccc(F)cc1	3	14*	-1	0	5.8*	12*	1
O=C(Nc1ccc(Cl)cn1)c1ccc2c(Cl)c3c(nc2c1)CCC3	2	15*	-1	3	2	8	1
COc1ccc(C(=O)Nc2ccc(SC(F)F)cc2)cc1	1	15*	-1	-1	2	12*	0
Cc1cc(C)n2nc(SCC(=O)Nc3ccc(O)cc3)nc2n1	0	15*	-1	0	-2	1	0
Cc1nc(Nc2ncc(C(=O)Nc3c(C)cccc3Cl)s2)cc(N2CCN(CCO)CC2)n1	4.4*	15*	-2	.	-7	5	0
COc1cccc(CN(C)C(=O)c2ccc(OCC(=O)N3CCOCC3)c(OC)c2)c1	0	0	-1	1	0	.	.
CC1(Oc2ccc(CC#N)cc2)CCN(Cc2ccccc2OC(F)F)C1 (configuration not stated)	-1	2	-2	.	-2	.	.
SMILES	DAX1 inh-1	hgDAF-12 ag	ssDAF12 agonist	DAX1 inh-2	hcDAF12 agonist	hgDAF12 ag	LXRb DAF12 ctr
CC(=O)N1CCN(c2ccc(N3CCN(Cc4ccccc4)[C@@H](C)C3)c(C)c2)[C@H](C)C1	-3	2	-2	.	-1	.	.
CCC[C@H]1[C@@H](NC(=O)C(c2ccccc2)c2ccccc2)CC[C@@]23CCCN2C(=O)CCC[C@@H]13	.	0	-2	.	-2	.	.
COc1ccc2oc(-c3ccco3)cc(=O)c2c1	4.5*	19*	0	1	3	14*	1
COc1ccccc1-c1noc(-c2ccccc2)n1	3.7*	14*	1	2	5	19*	1
O=C(c1cc2ccccc2oc1=O)N(Cc1ccccc1)C1CCS(=O)(=O)C1 (configuration not stated)	2	8	0	0	4	.	.
CCCNC(=O)c1noc2c1CCc1cc(OC)ccc1-2	3.8*	16*	-1	3	2	13*	1
COC(=O)c1ccccc1S(=O)(=O)N1CCC(C(=O)NCc2ccco2)CC1	-1	1	-1	1	-2	.	.
CCCOc1ccc(-c2csc(N)n2)cc1[N+](=O)[O-]	0	6	-1	2	1	.	.
Cc1cccc2c1-c1sc(C(=O)Nc3nccs3)cc1CO2	3	19*	0	0	1	14*	1
CC(C)(C)c1ccc(NC(=O)c2ccc(=O)[nH]n2)cc1	2	17*	0	5.6*	5	14*	1
CC1=C/C(=N\NC(=O)c2ccccc2)CC1	2	14*	0	0	3	1	0
Cc1ccccc1-c1cccc2[nH]c3c(c12)CCN1C(=O)[C@H]2[C@H](C)ON(C)[C@H]2C[C@@H]31	-1	-1	-1	.	-3	.	.
O=C(NC(=S)Nc1ccccc1O)c1ccc(Cl)cc1Cl	1	14*	1	0	6.5*	9	0
CSCc1ccc(C(=O)Nc2cccc(C)c2C)cc1	1	14*	1.7*	1	2	11*	0
O=Nc1c(O)c2ccccc2c2ccccc12	-3	-12	-2	-6	-5	.	.
COc1cccc(C(=O)Nc2cccc(NC(=O)c3cccs3)c2)c1	0	0	-2	-1	0	.	.
Cc1[nH]nc(C(F)(F)F)c1N=NN1CCOCC1	-3	-7	-2	-5	-4	.	.
CCOC(=O)C(C)On1c(-c2ccc(Cl)cc2)nc2ccc([N+](=O)[O-])cc21 (configuration not stated)	2	14*	0	2	2	20*	1
Cc1noc(C)c1S(=O)(=O)N(CC(=O)NCCc1ccccc1)c1ccc(C(C)C)cc1	0	2	-1	0	-1	.	.
O=C(O)C1(Nc2ccccc2Cl)CCCC1	0	3	-1	-1	0	.	.
